Assay results reported in PubChem BioAssay AID1036 (National Center for Advancing Translational Sciences (NCATS), 2008).
Records with an inconclusive call do not appear. Activity calls are given as the source filed them. Calls follow the shape of the full dose curve.

assay: NSCLC 1 Cell Viability Secondary Assay for qHTS Assay for Epigenetic Modulator; details: NSCLC 1 cells viability, MTS absorbance, 4 days
Source text: NIH Molecular Libraries Screening Centers Network [MLSCN] NIH Chemical Genomics Center [NCGC] MLSCN Grant: 1 X01 MH079860-01 Assay Provider: Elisabeth D. Martinez, University of Texas SW Medical Center NCGC Assay Overview: This secondary assay characterizes selected actives identified in the qHTS of the Locus Derepression (LDR) assay (PubChem AID 597). The LDR assay detects the derepression of a GFP reporter that is stably integrated in a region of the genome of murine c127i mammary cells that is presumably silenced. Compounds that cause derepression of the locus to express GFP are identified by enumerating GFP positive cells using a laser-scanning microplate cytometer. Selected LDR actives were assayed for killing of NSCLC 1, a patient-derived nonsmall cell lung carcinoma line. Known epigenetic drugs, like histone deacetylase inhibitors, can block cancer cell growth. NSCLC 1 cell viability was measured using Cell Titer 96 AQueous One (Promega), an assay which detects the ability of metabolically active cells to reduce a tetrazolium salt substrate (MTS), into a soluble formazan product that can be measured by colorimetry.
NCGC Assay Protocol Summary NSCLC 1 cells were plated in 96-well flat bottom tissue culture dishes (Corning) and grown overnight at 37 C and 5% CO2, then treated with compounds, incubated 4 days, and assayed for viability using the Cell Titer 96 AQueous One kit (Promega) according to the manufacturer's protocol. Absorbance at 490 nm and 650 nm (reference) was measured by a Spectra Max (Molecular Devices). Data were normalized to the untreated control (100% viability). Each cell line was tested in one or two independent assays, each containing 4 or 8 replicates. For further details, see R.L. Johnson, W. Huang, A. Jadhav, C.P. Austin, J. Inglese, E.D. Martinez, A Quantitative High-Throughput Screen Identifies Potential Epigenetic Modulators of Gene Expression, Analytical Biochemistry (2007), doi: 10.1016/j.ab.2007.12.028

Structure (SMILES) | outcome | Potency
CN1C(=S)SC(c2ccccc2)N(C)C1c1ccccc1 (configuration not stated) | inactive | 
CC(C)C(=O)NC(c1ccco1)c1ccc2cccnc2c1O (configuration not stated) |  | 1000 nM (active)
O=C(CSc1cccc2cccnc12)NCc1ccccc1 | inactive | 
CC(C)C(=O)NC(c1ccco1)c1cc([N+](=O)[O-])c2cccnc2c1O (configuration not stated) |  | 8000 nM (active)
CC(C)C(=O)NC(c1ccc(N(C)C)cc1)c1ccc2cccnc2c1O (configuration not stated) |  | 300 nM (active)
O=Nc1ccc(O)c2ncccc12 |  | 4000 nM (active)
CC(/C=C/C(=O)NO)=C\[C@@H](C)C(=O)c1ccc(N(C)C)cc1 |  | 100 nM (active)
